Measurements from ChEMBL document CHEMBL3988442, “University of Dundee, Small-Polar-MMV Screening Library” (2021).
Hit rate of the full screen: of about 66,000 compounds, about 960 (1.5%) showed an effect of 50% or more. Shown is part of a subset that was picked to be rich in strong results.

System: Trypanosoma brucei
Experiment: Trypanosoma brucei 72 hour study
Format: functional, organism-based
Set-up: scale not given: in the data most compounds retested in dose-response had high values

COc1ccc(C(=O)N2CCC(Oc3cccc(C)c3)(C(=O)O)CC2)o1
Percent Effect (30 µM, 30.03 µM): -24.59%

O=C(c1ccc(COc2ccccc2Cl)o1)N1N=CCC1(O)C(F)(F)F (stereo not given)
Percent Effect (30.3 µM, […]): 31%

O=C(c1ccc(COc2ccc(Cl)cc2)o1)N1N=CCC1(O)C(F)(F)F (stereo not given)
Percent Effect (30.3 µM, […]): 99.58%

COCc1ccc(C(=O)N2CCC(Oc3ccccc3)(C(=O)O)CC2)o1
Percent Effect (30 µM, 30.03 µM): -16.4%

COc1c(CNCc2ccc(C(=O)N(C)C(C)C)cc2)c(C)nn1C
Percent Effect (10 µM): -22.99%

Cc1c(CNCc2nn(-c3ccccc3)c3c2CCC3)cc(C#N)n1C
Percent Effect (30 µM, 30.03 µM): -10.92%

COc1ccccc1CNCc1nn(-c2ccccc2)c2c1CCC2
Percent Effect (30 µM, 30.03 µM): 105.2%

Cc1noc(C)c1CNCc1nn(-c2ccccc2)c2c1CCC2
Percent Effect (30 µM, 30.03 µM): -40.9%

Cc1cncc(C(=O)N2CCO[C@H]3[C@H](OCCN(C)C)CC[C@@H]32)c1.O=C(O)C(F)(F)F.O=C(O)C(F)(F)F
Percent Effect (30.3 µM, […]): -21.9%

Cc1n[nH]c(C)c1C1COCCN1C(=O)c1cc(F)ccc1F (stereo not given)
Percent Effect (30.3 µM, […]): -0.3197%

CNC(=O)CN1CC[C@H]2CN(C(=O)c3cccn3C)C[C@H]2C1.O=C(O)C(F)(F)F
Percent Effect (30.3 µM, […]): -42.42%

NC1CCCCN(Cc2cc(-c3ccccc3OC(F)(F)F)no2)C1 (stereo not given)
Percent Effect (30 µM, 30.03 µM): 101.5%

N[C@@H]1CCN(Cc2cc(-c3ccccc3OC(F)(F)F)no2)C[C@H]1O
Percent Effect (30 µM, 30.03 µM): -20.57%

OC1COCCN(Cc2cc(-c3ccccc3OC(F)(F)F)no2)C1 (stereo not given)
Percent Effect (30 µM, 30.03 µM): -31.26%

O=C(O)C(F)(F)F.O=C(O)C(F)(F)F.c1ccc(OCc2nnc3n2CCN(CC2CC2)C3)nc1
Percent Effect (30 µM, 30.03 µM): 16.25%

CC(C)Oc1ncccc1CNC(=O)N1CCC1
Percent Effect (30.3 µM, […]): -18.33%

COc1ccc(C)cc1CCNS(=O)(=O)c1ccc2c(c1)CCC(=O)N2
Percent Effect (30 µM, 30.03 µM): -47.2%

COc1ccc(C(C)NS(=O)(=O)c2ccc3c(c2)CCC(=O)N3)cc1F (stereo not given)
Percent Effect (30 µM, 30.03 µM): 95.9%

COc1ccc(C)cc1C(C)NS(=O)(=O)c1ccc2c(c1)CCC(=O)N2 (stereo not given)
Percent Effect (30 µM, 30.03 µM): -36.95%

CC(CN1CCOCC1)OC(=O)c1ccccc1Cl.Cl (stereo not given)
Percent Effect (30 µM, 30.03 µM): -53.51%

CC(C)N(C)Cc1cnc2n1CCN(Cc1ccc(F)cc1)C2.O=C(O)C(F)(F)F.O=C(O)C(F)(F)F
Percent Effect (30.3 µM, […]): 5.253%

Cc1c(C(=O)N2CCN(C)CC2)n(C)c2ccc(Cl)cc12
Percent Effect (30.3 µM, […]): 12.9%

Cc1c(C(=O)N2CCN(c3ccccn3)CC2)n(C)c2ccc(Cl)cc12
Percent Effect (30.3 µM, […]): 79.78%

Cc1c(C(=O)N2CCN(c3ncccn3)CC2)n(C)c2ccc(Cl)cc12
Percent Effect (30.3 µM, […]): 36.3%

Cn1ccnc1CN1CCC2(CC1)Cc1ccccc1CNC2=O.O=C(O)C(F)(F)F
Percent Effect (30.3 µM, […]): -47.04%

CC(C)C(=O)NC(Cc1cc(N(C)C)nc(C2CC2)n1)c1ccccc1 (stereo not given)
Percent Effect (30.3 µM, […]): 30.74%

CN(C)c1cc(CC(NC(=O)C2CC2)c2ccccc2)nc(C2CC2)n1 (stereo not given)
Percent Effect (30.3 µM, […]): 52.69%

CCC(=O)NC(Cc1cc(N(C)C)nc(C2CC2)n1)c1ccccc1 (stereo not given)
Percent Effect (30.3 µM, […]): 13.14%

CC(C)(C)CN1CC(COc2ccccc2)Oc2ccncc2S1(=O)=O (stereo not given)
Percent Effect (30.3 µM, […]): -12.26%

O=C(O)C(F)(F)F.c1coc(CN2CCO[C@H]3[C@@H](OCC4CC4)CC[C@@H]32)c1
Percent Effect (30.3 µM, […]): -12.22%

Cc1nc(CN2CCN(C)C(=O)C23CCN(C(C)C)CC3)cs1.O=C(O)C(F)(F)F
Percent Effect (30.3 µM, […]): -9.175%

Cc1cc2n(n1)CC(CNCc1ccc(-n3cccn3)nc1)CN2 (stereo not given)
Percent Effect (30 µM, 30.03 µM): -7.458%

c1ccc(Oc2ccc(CNCC3CNc4ccnn4C3)cn2)cc1 (stereo not given)
Percent Effect (30.3 µM, […]): 59.34%
Percent Effect (10 mM, 10 mM as filed; unlikely as a test dose): -30.66%

c1cc2n(n1)CC(CNCc1ccc(OC3CCCCC3)nc1)CN2 (stereo not given)
Percent Effect (30 µM, 30.03 µM): 28.54%

Cc1ccc(CNCC2CNc3cc(C)nn3C2)cn1 (stereo not given)
Percent Effect (30.3 µM, […]): -20.04%

Cc1cc2n(n1)CC(CNCc1ccc(OCC3CC3)nc1)CN2 (stereo not given)
Percent Effect (30.3 µM, […]): 69.29%
Percent Effect (10 mM, 10 mM as filed; unlikely as a test dose): -5.536%

Fc1cccc(Oc2ccc(CNCC3CNc4ccnn4C3)cn2)c1 (stereo not given)
Percent Effect (30 µM, 30.03 µM): 11.44%

COCCOc1ccc(CNCC2CNc3cc(C)nn3C2)cn1 (stereo not given)
Percent Effect (30.3 µM, […]): 6.502%

COc1ccc(CNCC2CNc3cc(C)nn3C2)cn1 (stereo not given)
Percent Effect (30.3 µM, […]): 11.94%

c1cc2n(n1)CC(CNCc1ccc(OC3CCCC3)nc1)CN2 (stereo not given)
Percent Effect (30.3 µM, […]): 80.85%
Percent Effect (10 mM, 10 mM as filed; unlikely as a test dose): 9.3%

c1cc(CNCC2CNc3ccnn3C2)cc(OC2CCCC2)n1 (stereo not given)
Percent Effect (30.3 µM, […]): 16.86%

Cc1cc2n(n1)CC(CNCc1ccc(Oc3ccccc3)nc1)CN2 (stereo not given)
Percent Effect (30.3 µM, […]): 53.59%

Fc1ccc(Oc2ccc(CNCC3CNc4ccnn4C3)cn2)cc1 (stereo not given)
Percent Effect (30.3 µM, […]): 22.41%
Percent Effect (10 mM, 10 mM as filed; unlikely as a test dose): -33.28%

O=C(Nc1cccn(Cc2ccc(F)cc2)c1=O)c1csnn1
Percent Effect (30 µM, 30.03 µM): -24.79%

CN(C(=O)Cc1ccccc1Cl)C1CCN(c2ccccn2)CC1
Percent Effect (10 µM): -27.72%
Percent Effect (30.3 µM, […]): 20.76%
